Out of some 38,000 compounds screened, about 1,200 (3.2%) showed an effect of 50% or more. The median lay at about -58%. Only a selection was taken, and strong results are over-represented in it overall.
What follows are compounds tested on Plasmodium falciparum (assay: Calibr Malaria Delayed Death Assay SOP). Details: concentration 4.99e-06 (unit not given; other assays of the set use mol/L).
Format: functional, organism-based
Design: scale not given: in the data most compounds retested in dose-response had high values

SMILES | Percent Effect [%]
Cc1ccc(NCCNC(=O)c2cc(CC(C)C)n[nH]2)nn1 | -140.2
COCC(=O)N1CCO[C@]2(CCC[C@H]2COC)C1 | -73.03
CN(Cc1ccc2c(c1)OCCO2)Cn1nc(C(C)(C)C)ccc1=O | -39.48
CCN1C(=O)CCCC12CCCN(C(=O)c1conc1C)C2 (configuration not stated) | -139.9
O=S(=O)(c1ccc(-c2cnco2)cc1)N1CCCC(O)(CO)CC1 (configuration not stated) | -42.75
CN(CC1Cc2ccccc2CN1C)c1nc(N)nc2c1CCNCC2 (configuration not stated) | -16.74
CN(Cc1ccco1)C[C@H]1OC[C@@H]2CCN(Cc3nccs3)C[C@@H]21 | 9.527
Cc1ccc2c(c1)C1(CC2)CCN(CC(=O)O)CC1.O=C(O)C(F)(F)F | -81.36
Cc1cccc(CN2C(=O)CO[C@@H]3CN(Cc4cnn(C)c4)C[C@H]32)c1.O=C(O)C(F)(F)F.O=C(O)C(F)(F)F | -89.5
CCOCCCNCc1cc2c(C)cc(C)cc2n2c(=O)n(C)nc12 | -70.5
Cc1cc2n(n1)CC(CNC1CCN(CCc3ccccc3)CC1)CN2 (configuration not stated) | 67.68
Cc1nnsc1CN1C[C@H]2CC[C@@H]1CN(Cc1ccccn1)C2 | -7.135
CC(C)N1CCC(Cc2cc(-c3cc(F)ccc3C(=O)O)ncn2)C1 (configuration not stated) | -123.1
COc1ccc(-c2ccccc2CCN)c(OC)c1 | 80.76
Cc1cc(C)c(S(=O)(=O)Nc2cccc3c2OCCO3)cc1C(=O)O | -20.88
CC(C)OCCCNC(=O)c1cccnc1N1CCOCC1 | -113.7
Cc1ccc(N2CCC3(CCN(C(=O)c4ccsc4)CC3)C2)nn1 | -9.92
COc1cccc(CN2CCCCCC2c2sccc2C)c1O (configuration not stated) | -12.07
COCC(O)CN1CCC(=O)N(Cc2ccccc2)Cc2ccccc21 (configuration not stated) | -18.3
Cc1ccc2nc(CN(C)Cc3[nH]nc4c3CCC4)[nH]c2c1C | 36.38
CCn1ncc2c1C(COC)CN(Cc1nccs1)C2 (configuration not stated) | -17.13
CC(C)c1cc(C(=O)N2C[C@H]3CC[C@@H]2CN(Cc2ccccn2)C3)no1 | -200.1
O=C(NCc1ccc(Cl)cc1Cl)NCC1(O)CCSC1 (configuration not stated) | 0.496
O=C(O)C(F)(F)F.O=C(O)C(F)(F)F.O=C(O)C(F)(F)F.c1ccc(CN2C[C@@H]3COC[C@]3(COCc3ccncc3)C2)nc1 | -55.25
NC1CCCc2nc(-c3ccccc3)ncc21 (configuration not stated) | -87.16

SMILES | Percent Effect [%]
Cc1ccc2c(c1)CCC21CCN(CCO)CC1 | 15.58
Cc1nc(N2CCN(C)CC2)ncc1C(=O)N1CCCCCC1 | -28.58
CN(Cc1ccc(-n2cccn2)cc1)c1cc(N)nc(N)n1 | 39.62
Cc1nn(C)c(Cl)c1CN1CCN(c2nccs2)C(C)C1 (configuration not stated) | -15.39
c1cnc(N2CC3(CCN(C4CCOC4)CC3)c3ccccc32)nc1 (configuration not stated) | -111.6
Cc1cc(C)c2cc(CNCc3ccc(C)o3)c3nn(C)c(=O)n3c2c1 | 62.16
Cc1cccc(CN2CCC(NCC3CNc4cc(C)nn4C3)CC2)c1 (configuration not stated) | 85.82
NCC(CO)Cc1ccc(C(F)(F)F)cc1 (configuration not stated) | -43.7
COc1cccc(CN2CCCCCC2c2cccc(F)c2)c1O (configuration not stated) | 55.91
Cc1cccc(N2CCOCC3(C2)CN(c2cnn(C)c2)C(=O)CO3)n1.O=C(O)C(F)(F)F (configuration not stated) | -79.15
COc1cccc(-c2cc(C(=O)NCCCn3cnnc3)[nH]n2)c1 | -185.9
CN(Cc1cccnc1)Cc1cncc2c1CCN(c1ccccn1)C2.Cl.Cl.Cl | -32.27
CCCS(=O)(=O)N1CCC2(CN(c3ccccc3)C(=O)CN2C)C1.O=C(O)C(F)(F)F (configuration not stated) | -40.82
O=C(NCCN1CCCCC1)C(c1ccccc1)N1CCCC1 (configuration not stated) | 79.97
NCc1ccccc1Sc1ccc(O)cc1.O=C(O)/C=C\C(=O)O | 55.63
NCC1Cc2cc(-c3cncc(C(=O)N4CCCCC4)n3)cc(F)c2O1 (configuration not stated) | 51.14
COc1ccc(CCN)cc1-c1ccc(S(C)(=O)=O)cc1 | 18.27
NC(=O)N1CCC2(CCN(Cc3ccccn3)C2=O)C1.O=C(O)C(F)(F)F (configuration not stated) | -110.7
CC1Oc2c(cccc2C(=O)N2CCCCCC2)NC1=O (configuration not stated) | -198.9
CCNc1ncc2c(n1)CN(c1ccc(C)c(C)c1)C2=O | -153.3
COCCNc1nc(C2CCCC2)nc2c1CCNCC2 | 52.24
O=C(NCCNc1cccnc1)C(c1cccnc1)N1CCCC1 (configuration not stated) | -14.56
CN(C)CC(=O)N1CCC2(CC1)Cc1ccccc1CN(C)C2=O.O=C(O)C(F)(F)F | -24.83
O=C(O)C(F)(F)F.O=C1N(CC2CC2)CCC12CCN(c1ncccn1)CC2 | 4.695
CN(C)CC(=O)N1CCc2ncnc(-c3cncnc3)c2CC1.O=C(O)C(F)(F)F | -41.61

SMILES | Percent Effect [%]
CC(N)Cc1ccccc1Sc1ccccc1.O=C(O)/C=C\C(=O)O (configuration not stated) | 77.8
Cc1ccc(CN2CCc3ncnc(-c4ccoc4)c3CC2)o1.O=C(O)C(F)(F)F | -147
O=C(NC1CC1)[C@H]1C[C@@H]2CCN(Cc3ccc4c(c3)OCO4)C[C@@H]2O1.O=C(O)C(F)(F)F | -22.11
Cn1cc(CN2C[C@H]3CCN(C(=O)c4cscn4)C[C@H]3C2)cn1.O=C(O)C(F)(F)F | -59.18
CN(CCO)c1nc(-c2ccccn2)nc2c1CCNC2 | -87.29
CNc1nc2c(s1)C(=O)CN(C(=O)NCCc1ccccc1)C2 | -35.41
Fc1ccccc1OC1CCN(CCn2cc3ccccc3n2)CC1 | -71.75
Cc1ccc(C(=O)N2CCN(c3ccnc4ccsc34)CC2)o1 | 5.694
O=C(NC1CCN(CC2CC2)C1)N1CCC(OC2CCCCC2)CC1 (configuration not stated) | 53.27
COc1cc(N2C[C@@H]3COC[C@]3(COCc3ccccn3)C2)ncn1.O=C(O)C(F)(F)F.O=C(O)C(F)(F)F | -135.9
CN(Cc1ccco1)C[C@H]1OC[C@@H]2CCN(Cc3ccncc3)C[C@@H]21.O=C(O)C(F)(F)F.O=C(O)C(F)(F)F.O=C(O)C(F)(F)F | -2.031
Cc1cc(CNCC2(O)CCOCC2)ccc1Br | 44
O=C(c1cccc2cn[nH]c12)N1CCCC1c1noc(C2CC2)n1 (configuration not stated) | -53.04
Cc1nc2c(c(NCC(O)C(F)(F)F)n1)CCNCC2 (configuration not stated) | -130.8
CC(N)Cc1ccccc1Sc1ccc(O)cc1.CC(N)Cc1ccccc1Sc1ccc(O)cc1.O=C(O)C(=O)O (configuration not stated) | 71.69
Cc1cc2n(n1)CC(CNC1CCN(c3ccccn3)CC1)CN2 (configuration not stated) | -51.76
CN1CCCC2(CCN(C(=O)c3ccncc3)C2)C1 (configuration not stated) | -70.03
COc1c(CNCC(c2cccc(F)c2)N(C)C)c(C(C)C)nn1C (configuration not stated) | 19.73
O=C(NC1CCN(CC2CCCC2)C1)N1CCC(OCC2CC2)CC1 (configuration not stated) | 63.12
CCOc1cc(C(=O)N2CCCC(c3noc(CC)n3)C2)ccn1 (configuration not stated) | -108.4
O=C(c1cccnc1SCc1ccccc1)N1CCOCC1 | -36.51
Cc1nn(C)c(C)c1S(=O)(=O)NCC1(C(N)=O)CCOCC1 | -35.42
COc1cccc(CN2C[C@@H]3COC[C@]3(COCc3ccccn3)C2)c1.O=C(O)C(F)(F)F.O=C(O)C(F)(F)F | 58.94
c1ccc(C2(NCC3CNc4ccnn4C3)CCC2)cc1 (configuration not stated) | 13.04
CC(=O)C1(c2ccccc2)CCN(C(=O)CC2CNCCO2)CC1 (configuration not stated) | -46.22

SMILES | Percent Effect [%]
CCn1ncc2c1C(COC)CN(Cc1ccc(C)o1)C2 (configuration not stated) | -90.58
Cc1ccc(S(=O)(=O)N2CCN(C)C3(CCC(=O)N(C)CC3)C2)s1 (configuration not stated) | -170.6
COCC1CCN(C(=O)c2cn(Cc3ccccc3F)nn2)CC1 | -60.58
Cc1cc2n(n1)CC(CNC1CCN(C(=O)C3CC3)CC1)CN2 (configuration not stated) | -153
CCN1CCC(NC(=O)CN2CCCC(NS(C)(=O)=O)C2)CC1 (configuration not stated) | -94.92
CCn1ncnc1C(C)Nc1cc(C2CC2)ncn1 (configuration not stated) | -128.7
c1ccc(CN(Cc2ncc[nH]2)Cc2nccs2)cc1 | 15.24
CC(=O)N1CCc2c(nc(-c3ccccn3)nc2N(C)CC(O)CO)C1 (configuration not stated) | -23.68
Cc1ccccc1CN1CCC(NCC2CNc3ccnn3C2)CC1 (configuration not stated) | 66.35
Cc1ccc(C(C(=O)N2CCC(Cc3noc(C)n3)CC2)N(C)C)cc1 (configuration not stated) | 25.87
CC(C)C(=O)NS(=O)(=O)CCc1ccccc1 | -111.2
Cc1cccc(N2CC[C@H]3CO[C@H](CN(C)Cc4ccco4)[C@H]3C2)n1 | 48.83
CN1CCCC2(CCN(S(=O)(=O)c3ccc(-c4cnco4)s3)C2)C1=O (configuration not stated) | -20.09
Cc1cc(NC(=O)Cn2ccc(-c3ccc4c(c3)OCO4)n2)n(C)n1 | -110.5
CCCn1ncc(CN(Cc2cccnc2)Cc2ccsc2)c1C | -140.4
O=C(C1CCC1)N1C(CN2CCOCC2)[C@]2(O)CC[C@H]1CC2 (some centres not stated) | -122.6
CCC1CN(CC(=O)N2CCCC2)CCN1CCOC (configuration not stated) | -62.36
COC(=O)CNC(=O)CCCn1cnc2ccccc2c1=O | -30.86
COCCN(Cc1ccccc1)C(=O)c1cnn(C)c1C | -75.6
CN(C)CC(=O)N1CCC2(CCc3ccc(-c4ccncc4)cc32)CC1.O=C(O)C(F)(F)F.O=C(O)C(F)(F)F | -49.14
COc1ccc(CCN)cc1-c1ccc(O)cc1 | 84.96
COc1ccccc1CN1C[C@@H]2COC[C@]2(COCc2ccncc2)C1.O=C(O)C(F)(F)F.O=C(O)C(F)(F)F | 53.03
